# These entries were drawn from the full list.
# LmPK act – qHTS Assay for Activators of Leishmania Mexicana Pyruvate Kinase (LmPK). Q27686. purified LmPK, Kinase-Glo ATP luminescence, 1 h. activity change, negative = inhibition, % at 57.5 µM. 290,000 tested, under 10 active. AID 1722, 2009; calls by dose curve
# Target sequence (Q27686 whole entry, looked up): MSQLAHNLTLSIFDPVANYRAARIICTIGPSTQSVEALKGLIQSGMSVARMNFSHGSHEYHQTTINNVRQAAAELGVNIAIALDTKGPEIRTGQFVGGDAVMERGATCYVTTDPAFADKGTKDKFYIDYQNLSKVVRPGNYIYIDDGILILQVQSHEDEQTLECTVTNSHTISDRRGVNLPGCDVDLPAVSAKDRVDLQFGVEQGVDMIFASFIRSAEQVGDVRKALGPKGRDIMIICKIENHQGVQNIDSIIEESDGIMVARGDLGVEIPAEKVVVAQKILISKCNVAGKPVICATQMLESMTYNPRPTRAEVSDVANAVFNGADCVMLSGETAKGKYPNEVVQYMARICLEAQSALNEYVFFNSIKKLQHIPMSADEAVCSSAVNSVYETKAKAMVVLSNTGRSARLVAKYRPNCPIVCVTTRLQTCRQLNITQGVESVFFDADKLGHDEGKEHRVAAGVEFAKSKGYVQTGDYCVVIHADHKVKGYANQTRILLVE
#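 Purified LmPK (0.1 nM) converted ADP (0.1 mM, ~10-fold below Km) plus PEP (0.5 mM, at Km) to ATP over 1 h at room temperature in pH 7.2 imidazole buffer. Generated ATP was read by luciferase luminescence.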
# Calls only; n = inactive.
SMILES,LmPK act
C=CCOc1ccc(C=Nc2ccc(Cl)cc2)c(O)c1,n
Cc1cc2nc(-c3cccnc3SCC(=O)NC(C)C)[nH]c2cc1C,n
CC/C(C)=N/Nc1nc(-c2cc3cccc(OC)c3oc2=O)cs1,n
Cc1ccc(O)c(-n2nc3ccccc3n2)c1,n
CSc1nc(=S)c2[nH]c(=S)[nH]c2[nH]1,n
CC(C)CCC(CC(C)O)c1n[nH]c(=S)n1-c1ccccc1 (configuration not stated),n
CCn1cc(C(=O)O)c(=O)c2cc(F)c(N3CCN(C(=S)NC(=O)c4ccccc4)CC3)cc21,n
O=C1CCC(=O)N1c1ccc(-c2nc3ccccc3s2)cc1,n
CN(C)/C=N/c1nc(-c2ccc3c(c2)OCO3)cs1,n
O=C(c1ccc2c(c1)OCCCO2)c1cccs1,n
FC(F)(F)c1cccc(-c2nc3nc(Cl)c(Cl)nc3[nH]2)c1,n
Cc1cc(=O)[nH]c(S/C=C/c2ccccc2)n1,n
COc1ccc(C2=CC(=O)C=CC2=O)cc1,n
CCOC(=O)C1=C(C)C/C(=N\NC(=O)c2ccccc2O)CC1,n
Cc1ccc(-n2c(-c3cccnc3)n[nH]c2=S)c(C)c1,n
c1ccc(-c2nc(-c3nccc4ccccc34)oc2-c2ccccc2)cc1,n
COc1cc([N+](=O)[O-])c(OC)cc1SCc1n[nH]c(=S)n1-c1ccc(F)cc1,n
CN(C)c1ccc(/C=N/N2CCN(c3ccccn3)CC2)cc1,n
CC(=O)Oc1ccc2cc(-c3ccccc3)c(=O)oc2c1,n
Fc1ccc(-n2nnc(-c3cnc4ccccc4c3)n2)cc1,n
O=C(NCc1ccccc1)c1cc2ccc(O)cc2oc1=O,n
C/C(=N\NC(=O)c1ccccn1)c1ccc(C(=O)O)s1,n
c1coc(-c2nnc(-c3ccco3)nn2)c1,n
CCOc1ccc(NC(=O)Nc2cc(C)ccc2F)cc1,n
CC1=C/C(=C(\c2cc(C)c(O)c(Br)c2)c2ccccc2S(=O)(=O)O)C=C(Br)C1=O,n
SMILES,LmPK act
Cc1ccc(-n2nnc(-c3nccn3C)n2)cc1,n
CCOc1ccc(NC(=O)Nc2cccnc2)cc1,n
CN=c1scc(C)n1/N=C/c1ccc2c(c1)OCO2,n
S=c1[nH]ccn1-c1cccc(Cl)c1,n
CC(C)Cc1cc(CN2CCC(CO)(Cc3cccc(C(F)(F)F)c3)CC2)[nH]n1,n
Fc1ccc(-n2nnc(-c3nccs3)n2)cc1,n
COc1ccc(OC)c(S(=O)(=O)ON2C(=O)c3ccccc3C2=O)c1,n
c1ccc2c(c1)CCN(c1nc3cc4c(cc3s1)OCCO4)C2,n
Nc1c(-c2ccccc2)cnn1-c1cccc(Cl)c1,n
Cc1ccc(-n2[nH]c(C)c(/C=N/Nc3ccc([N+](=O)[O-])cc3[N+](=O)[O-])c2=O)cc1,n
COc1ncccc1-c1nnn(-c2ccccc2)n1,n
CC1C(=O)NN=C1C(=O)N/N=C/c1cccs1 (configuration not stated),n
Cc1nc(NC(=O)c2cccs2)ccc1Br,n
N/C(=N\OC(=O)c1ccc(Cl)cc1)c1nonc1N,n
Cc1cc2nc(N3C(=O)CNC3=S)sc2cc1C,n
Clc1ccc(-c2nc3ccccc3[nH]2)cn1,n
S=c1[nH]nc(Cn2cnc3ccccc32)n1-c1ccccc1Cl,n
C=CCOc1ccc(C=Nc2ccc(C)c(Cl)c2)c(O)c1,n
Cc1cccc2c1c1ccc3c(c1n2C)C(=O)C=CC3=O,n
Cc1cccc(/C(N)=N/OC(=O)c2cccs2)c1,n
O=C1/C(=C/N(C(=O)c2ccco2)c2ccc(Cl)cc2)Sc2ccccc21,n
Cc1cc(NC(=O)c2ccoc2C)no1,n
CCn1c(-c2ccc3[nH]c(C)c(C)c3c2)n[nH]c1=S,n
Oc1cc2c(cc1O)C1c3ccc(O)c(O)c3OCC1(O)C2 (configuration not stated),n
Cn1c(=O)c2c([nH]c(=S)n2Cc2ccc(Cl)cc2)n(C)c1=O,n
SMILES,LmPK act
CSC(=NNC(=O)c1ccc(O)cc1)SC,n
O=C(c1cccs1)N1CCn2c1nc1ccccc12,n
CC(C)n1c(=S)[nH]c2cc(Cl)ccc21,n
CC(=O)Oc1ccc(C)cc1-n1nc2ccccc2n1,n
CSc1nnc(NC(=O)c2ccc(S(=O)(=O)N(C)C)cc2)s1,n
COc1ccc(/C=N/NC(=O)c2ccc[nH]2)cc1,n
CCCCn1c(-c2ccc([N+](=O)[O-])cc2)n[nH]c1=S,n
CN1CCSc2ccc(C(=O)Nc3cccc(F)c3)cc21,n
COc1cccc(C=Nc2cccc3c(=O)[nH][nH]c(=O)c23)c1O,n
Cc1cnc(NC(=O)C2COc3ccccc3O2)s1 (configuration not stated),n
Cc1ccsc1C(=O)OCc1csc(-c2ccccc2)n1,n
N/C(=N\OC(=O)c1ccc(Cl)cc1)c1[nH]ncc1Br,n
O=C(NNc1cc(C(F)(F)F)nc2ccccc12)Nc1cccc(Cl)c1,n
O=C(Nc1ccc(N2CCOCC2)cc1)c1ccc([N+](=O)[O-])o1,n
N/C(=N\OC(=O)c1ccc2c(c1)OCO2)c1ccncc1,n
Cc1ccccc1-c1nnc(-c2cccs2)o1,n

# Bioassay records: PubChem, National Center for Advancing Translational Sciences (NCATS)
